Values joined by “and” are separate entries in the source; they are usually repeats but may differ in a detail not shown here. Equal values may be shown once. The panel holds about 79,000 compounds, 15% with a hit somewhere; the sample as a whole holds those more often. Rule as the data show it: active = growth inhibition above about 70%; inactive = the rest.
Tests used:
[1] = NCI Yeast Anticancer Drug Screen. Data for the rad50 strain (AID 155);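 also: 0% = growth of vehicle-only cultures of the same strain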; conditions: S. cerevisiae rad50 strain growth inhibition, stronger effect = higher value; at 50.0 µM unless noted
How it was run: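 DNA repair mutant yeast, compound exposure, growth read-out; inhibition is taken relative to vehicle.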

[2] = NCI Yeast Anticancer Drug Screen. Data for the mec2-1 strain (AID 157); conditions: S. cerevisiae mec2-1 strain, stronger effect = higher value; at 50.0 µM unless noted
How it was run: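 Vehicle-treated cultures served as reference for growth inhibition of compound-exposed mec2-1 yeast.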

[3] = NCI Yeast Anticancer Drug Screen. Data for the sgs1 mgt1 strain (AID 161);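 also: 0% = growth of cultures given vehicle only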; conditions: S. cerevisiae sgs1 mgt1 strain, stronger effect = higher value; at 50.0 µM unless noted
How it was run: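 Mutant yeast exposed to compound; growth scored against vehicle-only wells.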

[4] = NCI Yeast Anticancer Drug Screen. Data for the cln2 rad14 strain (AID 165);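 also: 0% = growth equal to vehicle treated cultures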; conditions: S. cerevisiae cln2 rad14 strain, stronger effect = higher value; at 50.0 µM unless noted
How it was run: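 Each compound was tested on cln2 rad14 yeast. Inhibition of growth was calculated against vehicle-exposed controls.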

[5] = NCI Yeast Anticancer Drug Screen. Data for the bub3 strain (AID 167); conditions: S. cerevisiae bub3 mutant strain, stronger effect = higher value; at 50.0 µM unless noted
How it was run: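 In this screen, a yeast mutant lacking normal mitotic checkpoint function is challenged with compound. Relative growth versus vehicle gives the inhibition value.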

[6] = NCI Yeast Anticancer Drug Screen. Data for the mlh1 rad18 strain (AID 175); conditions: S. cerevisiae mlh1 rad18 strain growth inhibition, stronger effect = higher value; at 50.0 µM unless noted
How it was run: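 Vehicle-treated cultures served as the reference for growth inhibition in a yeast strain carrying DNA damage repair alterations exposed to each compound.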

Measured: growth inhibition

CC(=O)C(C)(CCN(C)C)c1ccccc1 (centres undefined)
inactive: [1] 6.5% | [2] 4.4% | [3] 7.45% | [4] -10.3% | [5] 6.55% | [6] 12.8%

CCN1CCN(c2nc3ccccc3c3c2CCOc2ccccc2-3)CC1
inactive: [1] -12.4% | [2] -16.9% | [3] -15.8% | [4] 19.1% | [5] 0.25% | [6] 6%

CC(C)N(C(=O)c1ccccc1O)C(C)C
inactive: [1] 2.95% | [2] -7.65% | [3] 6.55% | [4] -7.7% | [5] -4.4% | [6] 2%

CC1CCC2(C(=O)O)CCC3(C)C(=CCC4C5(C)CCC(O)C(C)(C)C5CCC43C)C2C1C (centres undefined)
inactive: [1] 12.8% and 11.4% | [2] 11.3% and 0.15% | [3] 12.3% and -9.2% | [4] 0.45% and 16.4% | [5] 5.8% and -7.4% | [6] 14.4% and 0.85%

CC1OCC(O)C(C(O)C(=O)CN(Cc2ccccc2)Cc2ccccc2)O1 (centres undefined)
inactive: [1] 10.2% | [2] 15.6% | [3] 8.65% | [4] 8.55% | [5] 5.75% | [6] 9.55%

COc1ccc(C2CC(=O)N(c3ncccn3)C(=O)C2)cc1
inactive: [1] 14.5% | [2] 8.4% | [3] 10% | [4] -13.7% | [5] -12.3% | [6] 5.25%

O=C1c2ccccc2C(=O)N1C/C=C/CO
inactive: [1] 11.5% | [2] 8.75% | [3] -1.45% | [4] 7.6% | [5] 0.95% | [6] 1.15%

c1ccc(CNc2nnnc3ccccc23)cc1
inactive: [1] -2.75% | [2] -1.45% | [3] -2.4% | [4] -30.8% | [5] -14.5% | [6] 2.2%

CC1=NN(c2ccccc2)C(=O)C1O (centres undefined)
inactive: [1] 12.1% | [2] 16.2% | [3] -6.05% | [4] -25.4% | [5] -10.6% | [6] 2.5%

CNNC(=O)C(O)C(C)(C)CO (centres undefined)
inactive: [1] -4.45% | [2] 8.5% | [3] -4.3% | [4] 20.1% | [5] 6.5% | [6] 9.8%

O=C(Cc1ccccc1)NCCCN(CCCCN(CCCNC(=O)Cc1ccccc1)C(=O)OCc1ccccc1)C(=O)OCc1ccccc1
inactive: [1] -11.9% | [2] -11.6% | [3] -2.7% | [4] -7.4% | [5] -0.85% | [6] -27.6%

O=C(CNC(=O)C(CSC(c1ccccc1)c1ccccc1)NC(=O)C(CSC(c1ccccc1)(c1ccccc1)c1ccccc1)NC(=O)OCc1ccccc1)OC(c1ccccc1)c1ccccc1 (centres undefined)
inactive: [1] 4.15% | [2] 3.1% | [3] -6.25% | [4] -4.25% | [5] -1.85% | [6] 20.7%

CCc1c(CC)c(CC)c(CC)c(CC)c1CC
inactive: [1] -42.3% | [2] -14.7% | [3] -36.4% | [4] -39% | [5] 1.05% | [6] -31.8%

O=C(c1ccccc1)c1ccc(NC(=O)C(F)(F)F)cc1
inactive: [1] 15.7% | [2] 5.9% | [3] 3.85% | [4] 4.75% | [5] -0.15% | [6] 18.9%

O=c1ccc2ccc3[nH]onc3c2c1
inactive: [1] 10.2% | [2] -12.6% | [3] -5.85% | [4] -48.8% | [5] -26.4% | [6] -2.2%

N#CCSc1ncnc2nc[nH]c12
inactive: [1] 4.25% | [2] 1.65% | [3] -5.95% | [4] 5.6% | [5] 4.8% | [6] 0.15%

CS(=O)(=O)OCC1OC(n2ncc(=O)[nH]c2=O)C(O)C1O (centres undefined)
inactive: [1] 6.9% | [2] 13.7% | [3] -7.1% | [4] -2.45% | [5] 2.95% | [6] 11%

C/C(CCCCCCCCCCCC/C(C)=N\Nc1ccc([N+](=O)[O-])cc1[N+](=O)[O-])=N/Nc1ccc([N+](=O)[O-])cc1[N+](=O)[O-]
inactive: [1] -15.8% | [2] 5.25% | [3] -3.2% | [4] 27.2% | [5] 2.3% | [6] 31.6%

Cc1cc(Cl)ccc1NC(=O)C1C(=O)N(c2ccc(Cl)cc2C)C(=O)/C1=N\N (centres undefined)
inactive: [1] 0.65% | [2] -31.4% | [3] 10.4% | [4] -18.9% | [5] -9.1% | [6] 9.7%

Cn1c(=O)c2nc(SCC(=O)O)n(C)c2n(C)c1=O
inactive: [1] 3.6% | [2] 6.2% | [3] 7.4% | [4] -10.1% | [5] 5.35% | [6] 3.2%

COc1ccc(-[n+]2nc(S(=O)(=O)O)c(/C=C/c3ccc(N(C)C)cc3)cc2C#N)cc1
inactive: [1] -13.8% | [2] -9.05% | [3] 20.1% | [4] 6.65% | [5] 5.85% | [6] -9.5%

CCOC(Cc1ccccc1)OCC
inactive: [1] 20.9% | [2] 19.9% | [3] 18.4% | [4] -0.7% | [5] 10.9% | [6] 12.7%

Cc1ccc(OC/C=C/CSc2ccc(Br)cc2)cc1
inactive: [1] 4.95% | [2] 4.75% | [3] 2.4% | [4] -2.4% | [5] -19.9% | [6] -24.9%

CNC(=O)N(C)Cc1ccccc1
inactive: [1] 12.7% | [2] -12.8% | [3] 2.75% | [4] -98.7% | [5] -13.6% | [6] -11.2%

COC(=O)CCC1(C)C2CCC1(C)/C(=N/O)C2 (centres undefined)
inactive: [1] -10.2% | [2] 3.15% | [3] 2.35% | [4] 0.45% | [5] -21.1% | [6] 6.7%

CC(C)(C)C1CCC2c3c([nH]c4ccccc34)C3C(=O)N(c4cc(Br)cc(Br)c4)C(=O)C3C2C1 (centres undefined)
inactive: [1] 14.3% | [2] 9.15% | [3] 7.75% | [4] 18.9% | [5] 21.8% | [6] -46.5%

CCCCC(CC)C(O)P(=O)(O)O (centres undefined)
inactive: [1] -9.2% | [2] -15.1% | [3] -9.75% | [4] -14.3% | [5] 2.8% | [6] 0.45%

CC12Nc3ccccc3N1C(=O)c1ccccc12 (centres undefined)
inactive: [1] 15.7% | [2] 6.15% | [3] -34.8% | [4] 1.95% | [5] -1% | [6] -0.5%

OCCN1CCCCCCC1
inactive: [1] -2% and 0.2% | [2] -6.15% and -3.8% | [3] -4.6% and 0.65% | [4] -0.45% and 5.6% | [5] -6.3% and 10.1% | [6] -7.5% and -0.3%

Cc1ccc(S(=O)(=O)c2ccccc2)cc1
inactive: [1] -18.4% and 23.4% | [2] -15.6% and -0.95% | [3] -22.5% and 23% | [4] 2.4% and 1.35% | [5] -5.35% and 3.1% | [6] -43.6% and 16.6%

COC(=O)C1CCOC(C)N1C(=O)OC(C)(C)C (centres undefined)
inactive: [1] 2.9% | [2] 0.75% | [3] 6.4% | [4] 11% | [5] 13.2% | [6] -34.5%

CCO[C@@H]1OC(=O)[C@H]2C(c3ccccc3Cl)=NO[C@@H]12
inactive: [1] -33.1% | [2] -30.9% | [3] -13.2% | [4] -6.65% | [5] 14.2% | [6] 0.35%

CCOC(=O)c1c(SCc2ccccc2)nc2c3ccccc3ccn12
inactive: [1] -18.2% | [2] -18.6% | [3] -29.9% | [4] -1.15% | [5] -20.9% | [6] -57.5%

CC(C)(C)CC(C)(C)c1ccc(O)c(CN2CCCCC2)c1
inactive: [1] 10.2% | [2] 8.55% | [3] 26.1% | [4] -6.7% | [5] 16.6% | [6] 8.65%

From PubChem BioAssay (NCI)
